# Source: PubChem BioAssay AID1159580 (chemical genetic matrix, 2015)
# Values joined by “and” are separate entries in the source; they are usually repeats but may differ in a detail not shown here. Equal entries are not always repeated. About 2,000 (36%) of roughly 5,500 compounds were called active. Inconclusive results (about 18%) are left out. The list shows a part of the results. Values without a mark were called inactive. No stated cut-off is given here; in the data, active means normalized growth mostly below about 0.91 (no sharp cut-off); inconclusive means no clear call, values can overlap the other calls; inactive means mostly above about 0.92. Where a SMILES comes first, the peptide text is derived from it. [ ]: non-standard residue; d: D form. Orn = NCCC[CH](N)C(=O)O
# Test: chemical genetic growth profiling, strain panel (AID 1159580);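 further: tested at 20 µM; growth read once vehicle control cultures reached saturation at 30 °C; 1 = growth at the plate median or of vehicle wells; lower values mean less growth of the strain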
# Conditions: S. cerevisiae deletion strains, growth OD
compound,measurement,setting,value
CC(C)CC1NC(=O)C(CCCN)NC(=O)C(C(C)C)NC(=O)C2CCCN2C(=O)C(Cc2ccccc2)NC(=O)C(CC(C)C)NC(=O)C(CCCN)NC(=O)C(C(C)C)NC(=O)C2CCCN2C(=O)C(Cc2ccccc2)NC1=O (stereo unspecified) (cyclo(FPV[Orn]LFPV[Orn]L); configuration not given here),normalized growth,"locus YAL013W, strain DEP1, active compounds read low",1.01
same,normalized growth,"locus YAL021C, strain ccr4, active compounds read low",0.995
same,normalized growth,"locus YAL026C, strain drs2, active compounds read low",0.911
same,normalized growth,"locus YAL030W, strain snc1, active compounds read low",1.03
same,normalized growth,"locus YBL061C, strain skt5, active compounds read low",1.02
same,normalized growth,"locus YBR009C, strain hhf1, active compounds read low",1.01
same,normalized growth,"locus YBR021W, strain FUR4, active compounds read low",0.931
same,normalized growth,"locus YBR023C, strain chs3, active compounds read low",1.01
same,normalized growth,"locus YBR171W, strain sec66, active compounds read low",1.07
same,normalized growth,"locus YBR229C, strain ROT2, active compounds read low",1.01
same,normalized growth,"locus YBR231C, strain swc5, active compounds read low",0.934
same,normalized growth,"locus YBR279W, strain paf1, active compounds read low",1.02
same,normalized growth,"locus YCL011C, strain gbp2, active compounds read low",1.02
same,normalized growth,"locus YCL016C, strain dcc1, active compounds read low",1
same,normalized growth,"locus YCL029C, strain bik1, active compounds read low",0.986
same,normalized growth,"locus YCL061C, strain MRC1, active compounds read low",1.03
same,normalized growth,"locus YCL069W, strain vba3, active compounds read low",1.03
same,normalized growth,"locus YCR088W, strain abp1, active compounds read low",1.03
same,normalized growth,"locus YDL005C, strain med2, active compounds read low",1.02
same,normalized growth,"locus YDL035C, strain GPR1, active compounds read low",0.992
same,normalized growth,"locus YDL040C, strain nat1, active compounds read low",1.02
same,normalized growth,"locus YDL074C, strain BRE1, active compounds read low",0.964
same,normalized growth,"locus YDL101C, strain DUN1, active compounds read low",1
same,normalized growth,"locus YDL134C, strain PPH21, active compounds read low",1.01
same,normalized growth,"locus YDL185W, strain tfp1, active compounds read low",0.249 (active)
same,normalized growth,"locus YDL192W, strain arf1, active compounds read low",0.104 (active)
same,normalized growth,"locus YDR001C, strain nth1, active compounds read low",1.03
same,normalized growth,"locus YDR069C, strain doa4, active compounds read low",0.905
same,normalized growth,"locus YDR101C, strain arx1, active compounds read low",0.998
same,normalized growth,"locus YDR137W, strain rgp1, active compounds read low",0.307 (active)
same,normalized growth,"locus YDR150W, strain NUM1, active compounds read low",1.02
same,normalized growth,"locus YDR159W, strain sac3, active compounds read low",1.02
same,normalized growth,"locus YDR162C, strain NBP2, active compounds read low",1.01
same,normalized growth,"locus YDR195W, strain ref2",0.363 (active)
same,normalized growth,"locus YDR297W, strain sur2, active compounds read low",1.03
same,normalized growth,"locus YDR318W, strain mcm21, active compounds read low",1.01
same,normalized growth,"locus YDR334W, strain swr1, active compounds read low",1.02
same,normalized growth,"locus YDR335W, strain msn5, active compounds read low",1.05
same,normalized growth,"locus YDR388W, active compounds read low",0.989
same,normalized growth,"locus YDR392W, strain spt3, active compounds read low",0.963
same,normalized growth,"locus YDR502C, strain sam2, active compounds read low",0.997
same,normalized growth,"locus YEL003W, strain gim4, active compounds read low",1.01
same,normalized growth,"locus YEL037C, strain rad23, active compounds read low",1.04
same,normalized growth,"locus YEL061C, strain CIN8 (second series), active compounds read low",1.04
same,normalized growth,"locus YEL061C, strain CIN8, active compounds read low",1.02
same,normalized growth,"locus YER015W, strain faa2, active compounds read low",1.01
same,normalized growth,"locus YER016W, strain bim1, active compounds read low",1.03
same,normalized growth,"locus YER110C, active compounds read low",0.987
same,normalized growth,"locus YER111C, strain swi4, active compounds read low",1.05
same,normalized growth,"locus YER155C, strain BEM2 (second series), active compounds read low",0.775 (active)
same,normalized growth,"locus YER155C, strain BEM2, active compounds read low",0.991
same,normalized growth,"locus YER167W, strain BCK2, active compounds read low",1.02
same,normalized growth,"locus YFR010W, strain ubp6, active compounds read low",1.01
same,normalized growth,"locus YGL078C, strain dbp3, active compounds read low",0.993
same,normalized growth,"locus YGL167C, strain pmr1, active compounds read low",1.04
same,normalized growth,"locus YGL173C, strain kem1, active compounds read low",1.02
same,normalized growth,"locus YGL227W, strain vid30, active compounds read low",1.05
same,normalized growth,"locus YGL240W, strain doc1, active compounds read low",0.992
same,normalized growth,"locus YGL248W, strain PDE1, active compounds read low",1.01
same,normalized growth,"locus YGL253W, strain hxk2, active compounds read low",1.03
same,normalized growth,"locus YGR078C, strain PAC10, active compounds read low",1.07
same,normalized growth,"locus YGR135W, strain pre9, active compounds read low",0.981
same,normalized growth,"locus YGR229C, strain SMI1, active compounds read low",0.844
same,normalized growth,"locus YGR252W, strain gcn5, active compounds read low",0.924
same,normalized growth,"locus YHR013C, strain ard1, active compounds read low",1.1
same,normalized growth,"locus YHR027C, strain rpn1, active compounds read low",1.05
same,normalized growth,"locus YHR030C, strain SLT2, active compounds read low",1 and 0.948
same,normalized growth,"locus YHR079C, strain IRE1 (second series), active compounds read low",1.01
same,normalized growth,"locus YHR079C, strain IRE1, active compounds read low",0.993
same,normalized growth,"locus YHR094C, strain hxt1, active compounds read low",1.01
same,normalized growth,"locus YHR129C, strain ARP1, active compounds read low",1.02
same,normalized growth,"locus YHR142W, strain chs7, active compounds read low",1.02
same,normalized growth,"locus YIL066C, strain RNR3, active compounds read low",0.999
same,normalized growth,"locus YIL073C, strain SPO22, active compounds read low",1.52 [resistant] (active)
same,normalized growth,"locus YIL125W, strain kgd1, active compounds read low",1
same,normalized growth,"locus YIR030C, strain dcg1, active compounds read low",1
same,normalized growth,"locus YJL092W, strain hpr5, active compounds read low",1.04
same,normalized growth,"locus YJL095W, strain BCK1 (second series), active compounds read low",1.02
same,normalized growth,"locus YJL095W, strain BCK1, active compounds read low",0.965 and 0.972
same,normalized growth,"locus YJL115W, strain asf1, active compounds read low",1.07
same,normalized growth,"locus YJL129C, strain trk1, active compounds read low",1.01
same,normalized growth,"locus YJL134W, strain LCB3, active compounds read low",1.01
same,normalized growth,"locus YJL154C, strain vps35, active compounds read low",1.01
same,normalized growth,"locus YJL164C, strain tpk1, active compounds read low",1.03
same,normalized growth,"locus YJL166W, strain qcr8, active compounds read low",1.02
same,normalized growth,"locus YJL168C, strain set2, active compounds read low",1
same,normalized growth,"locus YJL187C, strain SWE1 (second series), active compounds read low",0.992
same,normalized growth,"locus YJL187C, strain SWE1, active compounds read low",1.04
same,normalized growth,"locus YJR043C, strain POL32, active compounds read low",0.983
same,normalized growth,"locus YJR066W, strain TOR1, active compounds read low",0.935
same,normalized growth,"locus YJR075W, strain HOC1, active compounds read low",1.01
